Results reported in ChEMBL document CHEMBL1157539, “Thousands of chemical starting points for antimalarial lead identification” (Nature, 2010).

How the values were obtained:
Type in all cases: functional
Plasmodium falciparum [1] = test: GSK_TCMDC: Inhibition of Plasmodium falciparum 3D7 in whole red blood cells, using parasite LDH activity as an index of growth. Test compounds present at 2uM
Plasmodium falciparum [2] = test: GSK_TCMDC: Inhibition of Plasmodium falciparum Dd2 in whole red blood cells, using parasite LDH activity as an index of growth. Test compounds present at 2uM
HepG2 = test: GSK_TCMDC: Percent inhibition of human HepG2 cell line. Test compounds present at 10uM.

SMILES | Inhibition (Plasmodium falciparum [1]) | Inhibition (Plasmodium falciparum [2]) | Inhibition (HepG2)
COc1ccc(C2CC(c3cccs3)=NN2C(=O)CNc2ccccc2F)cc1OC (stereo not given) | 87% | 45% | 11%
O=C(N[C@@H](Cc1ccccc1)[C@H](O)CNC1CCOCC1)c1cc(C2CCCC2)cc(N2CCCCS2(=O)=O)c1.O=CO | 100% | 98% | 3%
Cc1cc2nc(N=C3NC4(c5ccccn5)NC(=Nc5nc6cc(C)c(C)cc6[nH]5)NC4(c4ccccn4)N3)[nH]c2cc1C.O=C(O)C(F)(F)F (stereo not given) | 87% | 62% | 3%
CC1(C)C=C(c2ccncc2)c2cc(Cl)ccc2O1.Cl | 97% | 22% | 0%
Cc1cc(OCC2CCCN(c3ncc(C(=O)NC4CC4)cc3Cl)C2)ccc1F (stereo not given) | 88% | 68% | 3%
Cc1c(C)n(Cc2ccccc2)c2ncnc(OC3CCN(CC(=O)NCC4CC4)CC3)c12 | 92% | 79% | 17%
O=C(c1ccc(-c2ccc(-c3nc4cc(C(F)(F)F)ccc4[nH]3)s2)cc1)N1CCN(CCc2ccccc2)CC1 | 98% | 60% | 23%
CCCC(=O)Nc1ccc(OCCCN(Cc2ccccc2OC(F)(F)F)c2ccc(C#N)c(C(F)(F)F)c2)cc1 | 94% | 95% | 0%
O=C(/C=C/c1ccc(Cl)c(Cl)c1)NCCCCCN1CCCC(CNS(=O)(=O)c2ccc(F)cc2)C1 (stereo not given) | 91% | 7% | 56%
COc1ccc(C=NN=c2cc(C)[nH]c3c(C)cccc23)c2ccccc12 | 100% | 98% | 3%
CC1(C)N=C(N)N=C(N)N1CCc1ccccc1.Cl | 93% | 0% | 50%
O=C(NCCN1CCCCC1)c1cccc(Nc2nccc(Nc3ccc(Oc4ccccc4)cc3)n2)c1 | 99% | 86% | 50%
O=[N+]([O-])c1cccc(NC(=S)N2CCCN(Cc3ccc(C(F)(F)F)cc3)CC2)c1 | 90% | 49% | 11%
COCCOC(=O)C(=O)c1c(-c2ccccc2)c(-c2ccc(OC)c(OC)c2)c2c3cc(OC)c(OC)cc3ccn12 | 100% | 100% | 4%
Cl.N=C(NCCc1ccccc1Cl)c1ccc2ccccc2c1 | 88% | 11% | 25%
O=C(Nc1cccc(-c2ccc(-c3nc4ccccc4[nH]3)s2)c1)c1ccncc1 | 92% | 29% | 67%
O=C(Nc1ccc(-c2ccccc2)c(OCCN2CCNCC2)c1)c1ccc(-c2ccc(Cl)cc2)cc1 | 96% | 31% | 92%
COc1ccc(NC(=O)[C@H](CC(C)C)Nc2cc(C)nc(NCC3CCCCC3)n2)cc1.O=C(O)C(F)(F)F | 100% | 92% | 7%
CCCN(CCC)C(=O)c1cc(C(=O)N[C@@H](Cc2ccccc2)[C@H](O)CNC(C)(C)c2cccc(C(F)(F)F)c2)cc(N2CCCCS2(=O)=O)c1 | 99% | 98% | 19%
COc1cccc2cc(C(=O)N[C@@H](CC(C)C)C(=O)N[C@H](C=NN(C)C(=O)OC(C)(C)C)Cc3ccccc3)oc12 | 99% | 89% | 5%
N#Cc1ccc(-c2nc3c(N4CCCC4)cccc3n2CCNCc2ccccc2)cc1.O=C(O)C(F)(F)F | 100% | 99% | 2%
CCCCOP(=O)(OCCCC)C(=Cc1ccc(O)c2ccccc12)P(=O)(OCCCC)OCCCC | 84% | 64% | 1%
CCc1ccnc2c(N3CCCC3=O)cc(C(=O)N[C@@H](Cc3ccccc3)[C@H](O)CNC3CCOCC3)cc12.O=CO | 99% | 98% | 2%
COc1cccc(NC(=O)c2nc(N3CCN(c4ccncc4)CC3)ccc2Cl)c1.O=C(O)C(F)(F)F | 97% | 65% | 14%
O=C(Nc1nc(-c2ccccn2)cc2ccccc12)c1cccc(Cl)c1 | 96% | 72% | 59%
O=[N+]([O-])c1ccc(/C=N/Nc2cc(-c3ccccc3)nc3ccccc23)o1 | 93% | 49% | 48%
O=C(N[C@@H](Cc1ccccc1)[C@H](O)CNCCC(F)(F)F)c1cccc(CCC2CC2)c1 | 87% | 13% | 0%
CCc1ccccc1N1CCN(CCCC(=O)c2ccc(NC(=O)c3cc(Cl)cc(Cl)c3)cc2)CC1 | 99% | 46% | 16%
CN1CCN(CCCN(Cc2ccc(-c3cccc(CNCc4ccc5c(c4)OCO5)c3)cc2)C(=O)Nc2ccccc2)CC1.O=C(O)C(F)(F)F | 100% | 87% | 51%
COc1ccc(NC(=O)N2CCCN(CCCCCNC(=O)/C=C/c3ccc(Cl)cc3)CC2)cc1Cl | 97% | 1% | 15%
